PubChem BioAssay AID686978 (National Center for Advancing Translational Sciences (NCATS), 2013)
About 64,000 (15%) of roughly 420,000 compounds were called active. Another 27% or so got no clear call; they are omitted. Calls come from the whole dose curve; as a rule, active = well fitted inhibition curve with a large enough effect; inconclusive = small, poorly fitted or top-dose-only effect; inactive = flat fitted curve, though single readings scatter. These entries were drawn from the full list. Where a call stands in place of a potency, no number is given. Peptide text beside a SMILES is read from it.

Assay: qHTS for Inhibitors of human tyrosyl-DNA phosphodiesterase 1 (TDP1): qHTS in cells in absence of CPT; note: nearly all actives have a fitted effect of over 55% in size
Settings: DT40 Tdp1-/- hTDP1 cells, no CPT, ATP luminescence, 48 h; activity change, negative = growth inhibition: at 46.2 µM (top of the series)
Method in brief: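 Chicken DT40 Tdp1-/- cells stably complemented with human TDP1 were seeded at 400 cells/well with DMSO in place of 20 nM camptothecin. After compound pinning, cells grew at least 48 hr at 37 °C; viability read by CellTiter-Glo luminescence.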
Potency is the fitted concentration of half-maximal effect.

SMILES	Potency
Cc1cccc(C(=O)Nc2ccc(Oc3cnccn3)cc2)c1	inactive
CC(C)=CCCC1(C)C=Cc2c(ccc3c2[nH]c2cc(O)c(C)cc23)O1 (stereo unspecified)	16.4 µM (active)
Cc1ccccc1CNC(=O)C(=O)NCC(c1cccs1)S(=O)(=O)c1cccs1 (stereo unspecified)	14.6 µM (active)
COc1ccc2[nH]cc(CCNc3ncnc4ccc(-c5ccccc5CN(C)C)cc34)c2c1	inactive
C[C@H]1[C@H]2c3nc4ccccc4n3C[C@H]1ON2C1CCCCC1	inactive
CCn1c(/C=C/c2ccc([N+](=O)[O-])o2)nc2ccccc2c1=O	2.59 µM (active)
COc1ccccc1CNC(=O)CCCNS(=O)(=O)c1cccc2nsnc12	inactive
Cc1cc(C)c(NC(=O)CSc2nc3nccnc3c(=O)n2CCc2c[nH]c3ccccc23)c(C)c1	inactive
CCC(=O)N1CCc2cc(S(=O)(=O)NC(Cc3ccccc3)C(=O)NCc3ccc(C)cc3)ccc21 (stereo unspecified)	inactive
CCCN(CC1CC1)C(=O)COC(=O)c1ccc(C)cc1O	inactive
Cc1ccccc1CC1(CO)CCCN(C(=O)c2cc(-c3ccccc3)no2)C1 (stereo unspecified)	29.1 µM (active)
Cc1cc(C)n(-c2ccc(Cl)c(C(=O)O)n2)n1	inactive
Cc1cccc(C)c1NC(=O)NC1=CCCN1C	inactive
COc1ccc(/C=C2/C(=O)OCc3cc(OC)c(OC)cc32)c(OC)c1	29.1 µM (active)
CC1=C(C(=O)Nc2ccccc2)C(c2cccs2)C(C#N)=C(SCC#N)N1 (stereo unspecified)	7.31 µM (active)
COc1cccc(/C=N/Nc2ncc(C(F)(F)F)cc2Cl)c1O	4.11 µM (active)
C=CCC(NCCCO)c1cccc(OC)c1OC (stereo unspecified)	inactive
O=C(O)CCc1cccnc1	inactive
C=C(C)Cn1c(N2CCN(CC)CC2)nc2c1c(=O)[nH]c(=O)n2C	inactive
Cc1ccc(-n2nc(CO)c(C(=O)NCCc3ccccc3)n2)cc1	inactive
COc1ccc(S(=O)(=O)N2CCCCC2)cc1Br	inactive
COc1ccc(OC)c(Nc2nc3ccccc3n3cnnc23)c1	inactive
Cc1cc(C(F)(F)F)n2ncc(-c3ccccc3)c2n1	inactive
CN(CC(=O)Nc1cccc2c1CCCC2)S(=O)(=O)c1ccc(Cl)cc1	inactive

SMILES	Potency
COc1ccc(/C=N/n2c(C)cc(C)cc2=O)cc1	inactive
Nc1c(-c2ccccc2)nnn1Cc1ccccc1	inactive
O=c1cc(N2CCN(Cc3ccccc3)CC2)c(-c2ccccc2)n[nH]1	inactive
C[C@H]1CN([C@@H](C)CO)C(=O)CCCn2cc(nn2)CO[C@@H]1CN(C)C(=O)Nc1ccccc1	inactive
COC(=O)Cc1ccc(Oc2ncc(C(F)(F)F)cc2Cl)cc1	inactive
COc1cc2c(cc1OC)CN(C(=O)c1cc(=O)c3ccccc3o1)CC2	3.26 µM (active)
CC(C)C[C@@H](NC(=O)[C@H]1CCCN1C(=O)Cc1ccccc1)C(N)=O (HELM PEPTIDE1{[O=C(Cc1ccccc1)[*:2]].[dP].[dL].[am]}$$$$V2.0)	inactive
Cc1cc2nc(-c3ccc(Cl)cc3)c(Cc3cccc(F)c3)n2c(C)c1Br	23.1 µM (active)
CCn1c(CNC(=O)C23CC4CC(CC(C4)C2)C3)nnc1SCC(=O)Nc1ccc(OC)cc1	inactive
COc1ccc(/C=C2\SC(=S)N(CC(=O)NNC(=O)c3ccncc3)C2=O)cc1	inactive
CCSc1nc(C)nc2c1oc1ccccc12	inactive
Nc1nc2c(ncn2[C@@H]2O[C@H](CNCc3ccc(OCCCN4CCOCC4)cc3)[C@@H](O)[C@H]2O)c(=O)[nH]1	inactive
CCCSc1ncc(Cl)c(C(=O)Nc2c(C(=O)Nc3ccccc3)oc3ccccc23)n1	inactive
COC(=O)c1ccc2ccccc2c1OC1OC(CO)C(O)C(O)C1NC(C)=O (stereo unspecified)	inactive
Cc1ccc2nc(NC(=O)CSc3nc(=O)n(CCCN(C)C)c4c3CCC4)sc2c1	13 µM (active)
CCOC(=O)C1CCN(C(=O)CC2C(=O)N(Cc3ccccc3)C(C)c3nc4ccccc4n32)CC1 (stereo unspecified)	inactive
COC(=O)CSc1nccc(-c2cccs2)n1	inactive
COc1cccc(NC(=O)CN(C)CC(=O)c2c(N)n(Cc3ccccc3)c(=O)n(C)c2=O)c1	inactive
CCOC(=O)C(=O)C1C(=O)Nc2ccccc21 (stereo unspecified)	inactive
COc1ccc(-n2nc3c(c2NC(=O)c2ccc(N4C(=O)CCC4=O)cc2)CSC3)cc1	inactive
CCn1c(SCC(=O)NC2=NCCS2)nnc1C(C)NC(=O)c1ccccc1F (stereo unspecified)	inactive
Cn1c(=O)c2c(nc(N3CCOCC3)n2CCNC2=NCCC2)n(C)c1=O	inactive
N=c1c2c(-c3ccccc3)c(-c3ccccc3)n(Cc3ccccc3)c2ncn1CCCO	18.4 µM (active)
Cc1ccc(S(=O)(=O)N2CCCCC2)cc1NC(=O)CCNC(=O)c1ccccc1Cl	inactive

SMILES	Potency
Nc1[nH][nH]c(=O)c1N=Nc1ccc2c(c1)OCO2	inactive
COc1cccc(C(O)c2nc3ccccc3n2C)c1 (stereo unspecified)	inactive
COc1ccc(C(=O)Nc2c(Cl)cc(Cl)cc2C(=O)N2CCC(C)CC2)cc1	inactive
CC(=O)N/N=C/c1cc2c(cc1[N+](=O)[O-])OCO2	inactive
CC(=O)NC1(c2cccc(F)c2)CCN(CC(=O)NC(C)C)CC1	inactive
COC(=O)CCCC1=CC2=CC(=O)C(C)(OC(=O)c3cccs3)C(=O)C2=CN1c1cccc(C#N)c1 (stereo unspecified)	inactive
O=C(NC12CC3CC(CC(C3)C1)C2)N1CCCC(CO)C1 (stereo unspecified)	inactive
Oc1cccc(/C=N/Nc2ccc(Cl)nn2)c1O	0.13 µM (active)
Cc1ccc(Cl)cc1NC(=O)NC1COc2ccccc2C1 (stereo unspecified)	inactive
COc1ccccc1NC1=NC2(CCCC2)N=C(N)N1	inactive
CCC(=O)Nc1ccc(-c2ccc(N3CCCCC3)nn2)cc1	inactive
Cc1ccc(-n2c(Cc3cccs3)nnc2SCC(=O)OC(C)C)cc1	inactive
Cc1c(CCC(=O)O)c(=O)oc2cc3occ(-c4ccccc4)c3cc12	inactive
CC(C)(C)OC(=O)C[C@H]1C/C=C\C[C@@H](CC(=O)N[C@H](CO)Cc2ccccc2)C(=O)NC[C@@H](c2ccccc2)OC1=O	18.4 µM (active)
O=[N+]([O-])/C(N=Nc1ccccc1)=N\Nc1ccccc1	inactive
Cn1c(N)cc(-c2ccc(F)cc2)c(C#N)c1=O	inactive
CC(C)CN(C(=O)CN1CCN(S(=O)(=O)c2ccccc2)CC1)c1c(N)n(CC(C)C)c(=O)[nH]c1=O	inactive
CCOc1ccc(C)cc1S(=O)(=O)NC1CCCCCC1	inactive
N/C(=N\OC(=O)CCn1cccc(C(F)(F)F)c1=O)c1ccc(OC(F)(F)F)cc1	inactive
NS(=O)(=O)c1ccc(NC(=S)NNC(=O)c2cccs2)cc1	inactive
CCc1nc2ccc(C(=O)N3CCN(c4cc(Cl)ccc4C)CC3)cc2nc1CC	18.4 µM (active)
Cc1ccc(NC(=O)CCOc2ccccc2)cc1S(=O)(=O)Nc1ccccc1Cl	inactive
CC1CCCN(C(=O)c2cc(-c3ccco3)nc3ccccc23)C1 (stereo unspecified)	inactive
COc1cc(OC)c(C(=O)NC2CC(C)(C)NC(C)(C)C2)cc1OC	inactive

SMILES	Potency
CC(Oc1ccccc1)C(=O)NN1Cc2ccccc2C1=N (stereo unspecified)	inactive
COC(=O)c1ccc(COc2cc([N+](=O)[O-])cc3cccnc23)cc1	inactive
OCCCNc1nccc(-c2cc(Nc3cccc(Cl)c3)ncn2)n1	0.731 µM (active)
O=C(Nc1ccccc1C(=O)O)c1cc(S(=O)(=O)N2CCCCC2)cs1	inactive
COc1ccc2c(c1OC)C(=O)OC2Nc1nc(-c2ccccc2)cs1 (stereo unspecified)	1.84 µM (active)
CCOc1ccc(C(=O)c2cn(Cc3ccccc3OC)c3ccc(F)cc3c2=O)cc1	20.6 µM (active)
O=C(NCCc1ccccn1)c1nc(Cn2cc([N+](=O)[O-])cn2)no1	inactive
O=C(NCc1ccco1)c1ccc(CS(=O)(=O)Cc2ccc(F)cc2)o1	inactive
CCN(CC)S(=O)(=O)c1ccc(C(=O)N2CCN(C3=NS(=O)(=O)c4ccccc43)CC2)cc1	inactive
COCCNC(=O)C(c1ccc(C)o1)N(Cc1ccccc1)C(=O)Cn1nnc2ccccc21 (stereo unspecified)	inactive
CC(C)(C)Nc1nc(-c2ccccn2)nc2ccccc12	4.11 µM (active)
COc1c(Cl)cc(C(=O)Nc2ccc(Cl)cn2)cc1Cl	inactive
COc1cc(OC)c(C(=S)N2CCCC2)cc1OC	inactive
C=CCn1c(COc2ccc(F)cc2)nnc1SCC(=O)Nc1cccc(S(N)(=O)=O)c1	inactive
CCC/C(O)=C1\C(=O)CC(C)(C)CC1=Nc1ccccc1OC	14.6 µM (active)
Cc1ccc(C(=O)OCC(=O)N2CCCCCC2)cc1S(=O)(=O)N1CCOCC1	inactive
COc1cccc(C2C(C(=O)Nc3ccc(C)cc3C)=C(C)Nc3c(C(=O)Nc4ccccc4)cnn32)c1 (stereo unspecified)	inactive
Cn1c(=O)c2[nH]c(NCC3CCCO3)nc2n(-c2ccccc2)c1=O (stereo unspecified)	inactive
Cc1cccc(NC(=O)C2CCN(S(=O)(=O)c3c(C)noc3/C=C/c3ccco3)CC2)c1	20.6 µM (active)
Cc1cc(C)nc(SCc2ccccc2C#N)n1	inactive
Cc1ccc(C(C[N+](=O)[O-])c2c(C)cc3ccccn23)cc1 (stereo unspecified)	16.4 µM (active)
Oc1ccccc1CNc1ncc(Br)cc1Br	inactive
COc1ccc(-c2nn(-c3ccccc3)cc2/C=N/Nc2ccccn2)cc1OC	5.8 µM (active)
CC1CN(Cc2nc3c(c(=O)n(C)c(=O)n3C)n2Cc2cccc(Cl)c2)CC(C)O1 (stereo unspecified)	inactive
